Results reported in PubChem BioAssay.
Activity calls are given as the source filed them.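 How the source made its calls, unless noted: active means NADPH fluorescence slope more negative than the mean of all samples by about 3 SD, 99.7% confidence; inactive means the rest.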

Columns and labels:
[1] = inhibitors of TNFa-induced NFkB p65 translocation, primary screen, imaging, HUVEC, MLSMR starter and 10KST1 sets (AID 438;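 active means inhibition above 20% together with a positive visual image hit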;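 further: compound added about 3h40 before a 20 min TNFalpha stimulation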;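 on inhibition: signal is the nuclear over cytoplasmic p65 intensity ratio per well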); details: HUVEC TNFa-induced p65 nuclear translocation; cell count: measured here: nuclei count (cytotoxicity indicator), at 2.08 µM; inhibition: at 2 µM, stronger effect = higher value, 0% TNFa-plus-vehicle, 100% no-TNFa wells
[2] = reduction of polyQ htt aggregates in cells – imaging, exon1htt(103Q)mCFP cells, high-content imaging, primary screen (AID 483;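 active means visual image review flags a hit and inhibition of aggregation exceeds 20%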;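 further: compound exposure lasted 3 days before fixation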;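 on nuclei count: percent of the per-plate median nuclei count of sample wells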); details: exon1htt(103Q)mCFP cell line, aggregate imaging, at 2 µM; inhibition of aggregation: stronger effect = higher value; nuclei count: measured here: cell count, toxicity
[3] = endothelial E-selectin expression blockers – imaging, HUVEC, immunofluorescence, MLSMR starter and 10KST1 sets, primary screen (AID 487;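 active means visually confirmed hit in the image check and inhibition above 20%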;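 on inhibition: signal is fraction of cell area covered by stained E-selectin grains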;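 on nuclei count: 100% = median nuclei count of all wells on the same plate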); details: HUVEC TNFalpha-induced E-selectin immunofluorescence imaging, at 2 µM; inhibition: stronger effect = higher value; nuclei count: measured here: cell number, toxicity
[4] = target: Voltage-gated potassium channel subunit beta-2 (Rattus norvegicus) (UniProt P62483); assay: inhibitors of rat Kvbeta2 reductase activity – biochemical, NADPH fluorescence, primary screen (AID 622;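 active means fluorescence slope higher than the sample average by over 3 SD, cut at about -0.22 in these data, passing the limit was not always enough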;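 further: slope of raw intensity against log time taken from 70 to 1610 s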); details: recombinant KvBeta, 4-cyanobenzaldehyde reduction, at 10 µM, stronger effect = higher value
Sequence of Voltage-gated potassium channel subunit beta-2 (Rattus norvegicus) (P62483 whole entry, looked up): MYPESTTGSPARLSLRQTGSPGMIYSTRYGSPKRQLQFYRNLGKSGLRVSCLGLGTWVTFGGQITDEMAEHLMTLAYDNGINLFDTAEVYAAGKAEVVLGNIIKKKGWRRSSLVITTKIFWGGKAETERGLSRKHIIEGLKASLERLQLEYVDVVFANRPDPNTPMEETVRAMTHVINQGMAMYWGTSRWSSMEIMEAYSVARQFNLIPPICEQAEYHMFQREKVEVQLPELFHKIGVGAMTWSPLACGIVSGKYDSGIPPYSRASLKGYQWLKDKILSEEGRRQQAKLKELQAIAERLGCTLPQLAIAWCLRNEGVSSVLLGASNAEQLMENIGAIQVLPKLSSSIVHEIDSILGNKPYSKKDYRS

[5] = target: Voltage-gated potassium channel subunit beta-2 (Rattus norvegicus) (UniProt P62483); assay: enhancers of rat Kvbeta2 NADPH turnover – biochemical, NADPH fluorescence, primary screen (AID 623); details: Recombinant KvBeta, NADPH fluorescence decrease slope, 10 min; at 10 µM; stronger effect = lower value;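 further: fluorescence intensity change per second fitted from 20 to 320 s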
[6] = target: Alpha-2C adrenergic receptor (Homo sapiens) (UniProt P18825); assay: compounds altering alpha2C-coupled GIRK flux – cell-based, HEK293 alpha2C/GIRK1/2, thallium flux, primary screen (AID 624;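 active means fluorescence slope after compound addition differing from the mean of all screened samples at 99.7% confidence, in either direction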;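 further: slope of fluorescence ratio to pre-addition baseline per second over 15 to 24 s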); details: thallium flux BTC fluorescence, at 10 µM, actives lie on both sides
Sequence of Alpha-2C adrenergic receptor (Homo sapiens) (P18825 whole entry, looked up): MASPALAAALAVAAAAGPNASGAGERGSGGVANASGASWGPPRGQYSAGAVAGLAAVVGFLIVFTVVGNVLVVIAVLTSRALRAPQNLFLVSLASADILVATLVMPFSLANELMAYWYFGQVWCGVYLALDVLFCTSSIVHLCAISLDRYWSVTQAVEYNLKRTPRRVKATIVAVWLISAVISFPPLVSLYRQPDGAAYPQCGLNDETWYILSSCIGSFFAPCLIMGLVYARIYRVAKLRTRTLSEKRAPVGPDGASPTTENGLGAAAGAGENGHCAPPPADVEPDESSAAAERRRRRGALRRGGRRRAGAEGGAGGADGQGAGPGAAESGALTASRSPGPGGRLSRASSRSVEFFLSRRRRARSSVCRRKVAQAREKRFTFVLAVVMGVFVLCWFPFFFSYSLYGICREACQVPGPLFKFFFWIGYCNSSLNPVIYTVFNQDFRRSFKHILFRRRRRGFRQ

[7] = blockers of RIG-like receptor reporter activation – cell-based, Sendai virus stimulus, luciferase, 10K MLSCN set, TLR/RLR signaling modifier project, primary screen (AID 602276;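 active means inhibition at or above 50% at 10 µM; inactive means inhibition below 50%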;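 further: firefly luciferase from ISG56 promoter only with Renilla not read in this screen; 0% = Sendai virus plus DMSO and 100% = medium plus DMSO without virus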); details: HEK293 RL24 IRF3 luciferase reporter, at 10 µM, stronger effect = higher value
[8] = TLR3 IRF3 reporter activation blockers – cell-based, poly I:C stimulus, luciferase, 10K MLSCN set, primary screen (AID 602277;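 active means inhibition of the reporter signal at or above 50%; inactive means inhibition below 50%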); details: HEK293-TLR3 RL24 IRF3 luciferase reporter, at 10 µM, stronger effect = higher value

Compound	cell count [1]	inhibition [1]	inhibition of aggregation [2]	nuclei count [2]	inhibition [3]	nuclei count [3]	fluorescence slope [4]	NADPH fluorescence slope [5]	slope [6]	inhibition [7]	inhibition [8]
COC(=O)c1ccccc1NC(=O)C1CC(=O)N(c2ccccc2)C1 (stereo unspecified)	576	-5.8% (inactive)	13.9% (inactive)	99.5%	-18.1% (inactive)	106%	-0.496 (inactive)	-5.9e-05 (inactive)	0.00531 (inactive)	10.2% (inactive)	6.98% (inactive)
COc1ccc(Br)cc1C1N2CC3(C)CN1CC(C)(C2)C3=O (stereo unspecified)	435	5.6% (inactive)	6.8% (inactive)	96.9%		148%	-0.389 (inactive)	-0.000152 (inactive)	0.00688 (inactive)	-3.74% (inactive)	10.3% (inactive)
Cc1ccc(CCNC(=O)C2CCCN(S(=O)(=O)c3cnc[nH]3)C2)cc1 (stereo unspecified)	603	-0.2% (inactive)	-6.4% (inactive)	99.1%	-89.2% (inactive)	135%	-0.577 (inactive)	-1.4e-06 (inactive)	0.00614 (inactive)	1.87% (inactive)	18% (inactive)
O=c1c(CN2CCN(Cc3ccccc3)CC2)coc2ccc(Cl)cc12	463	-1.6% (inactive)	-1.1% (inactive)	113%	-69.1% (inactive)	125%	-0.41 (inactive)	-0.000112 (inactive)	0.00599 (inactive)	-2.78% (inactive)	4.22% (inactive)
O=C(OCc1nnc(-c2ccc(Cl)cc2)o1)c1ccc(=O)n(Cc2ccccc2)n1	413	1.7% (inactive)	3% (inactive)	99.3%		160%	-0.44 (inactive)	-5e-05 (inactive)	0.00426 (inactive)	-5.01% (inactive)	-8.16% (inactive)
Cc1cccc(-n2ncc3c(N(CCO)CCO)ncnc32)c1	635	1.4% (inactive)	-5% (inactive)	53.9%	-35.6% (inactive)	125%	-0.513 (inactive)	-1.8e-05 (inactive)	0.00728 (inactive)	-28.4% (inactive)	-84.3% (inactive)
COC(=O)c1cnc2c(C(F)(F)F)cccc2c1OC	595	-8.5% (inactive)	-5% (inactive)	61.8%	-64.2% (inactive)	84.8%	-0.605 (inactive)	6.9e-06 (inactive)	0.0043 (inactive)	9.38% (inactive)	10.1% (inactive)
CCN1CCN(C(=O)C2CCN(C(=O)c3cc4sccc4n3CC)CC2)CC1	642	-12.2% (inactive)	4.1% (inactive)	85.3%	-25.4% (inactive)	115%	-0.556 (inactive)	-4.1e-05 (inactive)	0.00649 (inactive)	12.4% (inactive)	45.3% (inactive)
Clc1cccc(Nc2c3c(nc4ncnn24)CCC3)c1	416	6% (inactive)	-33.4% (inactive)	36%		145%	-0.63 (inactive)	-2.2e-07 (inactive)	0.00604 (inactive)	14.9% (inactive)	30.2% (inactive)
Cc1cccc(NC2SC(=O)N(c3ccccc3)C2=O)c1 (stereo unspecified)	152	-14.3% (inactive)	11.5% (inactive)	92.8%	26.4% (inactive)	80.9%	-0.377 (inactive)	5.7e-06 (inactive)	0.00476 (inactive)	-2.7% (inactive)	-12.1% (inactive)
CNS(=O)(=O)c1cccc(C(=O)OCC(=O)c2cc(C)n(-c3ccc4c(c3)OCO4)c2C)c1	406	2.5% (inactive)	-7.6% (inactive)	97.3%		156%	-0.436 (inactive)	-4.7e-05 (inactive)	0.0143 (active)	-1.89% (inactive)	10.6% (inactive)
CC1CN(C(=O)c2cc3cc(Cl)cc(Cl)c3oc2=O)CC(C)O1 (stereo unspecified)	365	5.6% (inactive)	1% (inactive)	104%	-24.5% (inactive)	100%	-0.474 (inactive)	-4.7e-06 (inactive)	0.00693 (inactive)	11.6% (inactive)	23.5% (inactive)
Cc1cccc(NS(=O)(=O)c2cc(C(=O)OCC(=O)Nc3cc(C)on3)ccc2C)c1	427	7.9% (inactive)	3.7% (inactive)	99.6%		125%	-0.498 (inactive)	-3.2e-05 (inactive)	0.00536 (inactive)	25.1% (inactive)	2.98% (inactive)
Cc1cc(NC(=O)c2ccccc2)ncc1NC(=O)c1ccco1	427	12.5% (inactive)	11.4% (inactive)	100%		147%	-0.603 (inactive)	2.5e-05 (inactive)	0.00711 (inactive)	7.79% (inactive)	-25.3% (inactive)
Cc1onc(-c2ccccc2)c1C(=O)Nc1sc2c(c1C(N)=O)CCC2	404	4.8% (inactive)	-0.6% (inactive)	107%		139%	-0.282 (inactive)	-1.9e-05 (inactive)	0.00375 (inactive)	8.08% (inactive)	-31.8% (inactive)
Cc1cc(C)n(-c2ccc(C(=O)Oc3ccc4c(c3)OCO4)cc2)n1	440	3.3% (inactive)	17.6% (inactive)	100%		148%	-0.468 (inactive)	-2.1e-05 (inactive)	0.00555 (inactive)	7.51% (inactive)	1.41% (inactive)
CN(C)C(=O)N1CCN(C(=O)c2ccco2)CC1	827	-15.9% (inactive)	17.6% (inactive)	99.6%	-69.2% (inactive)	114%	-0.601 (inactive)	5.7e-06 (inactive)	0.00702 (inactive)	-4.34% (inactive)	19.5% (inactive)
COc1cccc(C(=O)Nc2ccc(C)cc2)c1	410	-0.2% (inactive)	4.8% (inactive)	95.1%		154%	-0.367 (inactive)	4.6e-05 (inactive)	0.00626 (inactive)	-48.7% (inactive)	-91.5% (inactive)
CCOc1ccccc1NC(=O)CSc1nnc2c(CC)c(C)nc(N)n12	340	-6.8% (inactive)	1.5% (inactive)	99.1%	9.7% (inactive)	92.7%	-0.305 (inactive)	-4e-05 (inactive)	0.00576 (inactive)	-6.38% (inactive)	98.4% (active)
CC(C)Cc1nc2oc3c(N4CCN(CCO)CC4)ncnc3c2c2c1CCCC2	450	-11.5% (inactive)	-9.1% (inactive)	99.9%	6.5% (inactive)	119%	-0.475 (inactive)	4e-05 (inactive)	0.00359 (inactive)	-8.86% (inactive)	31.2% (inactive)
